Consider eight compounds from PubChem BioAssay (NCI).

Structures are written as SMILES. The panel holds about 83,000 compounds, 20% with a hit somewhere; the sample as a whole holds those more often.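 Growth was measured after 48 h exposure to one concentration of compound in 96-well plates. Values under 10 count as active.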 A number with no mark means an inactive call. The source made the active and inactive calls.

Test systems include NCI-H23 lung; NCI-H226 lung; NCI-H322M lung; HOP-62 NSCLC; NCI-H460 lung; HOP-92 NSCLC; NCI-H522 lung; A549/ATCC NSCLC; 786-0 renal; COLO 205 colon; DU-145 prostate; K-562 leukemia; MALME-3M melanoma; MDA-MB-231 breast; RXF 393 renal; SF-268 CNS; SF-295 CNS; SF-539 CNS; UACC-257 melanoma; M14 melanoma.
Common to all, as to assay: NCI-60 one-dose screen, 48 h (100 = growth as untreated, 0 = no growth, -100 = all killed)
Common to all, as to settings: 10 µM unless noted

With `Cc1ccc(C(=O)N/N=C/c2cccc(Oc3ccccc3)c2)cn1`, the growth was 70.7% in the assay with NCI-H23 lung; 66.9% in the assay on NCI-H226 lung; 82.3% with NCI-H322M lung; 71.6% with HOP-62 NSCLC; 33.3% with NCI-H460 lung; 71.6% in the assay with HOP-92 NSCLC. Besides, the growth in the assay with NCI-H522 lung is 31.5%; in the assay on A549/ATCC NSCLC it was 54.1%; in the assay with 786-0 renal, 18.3%; in the assay on COLO 205 colon it was 65.2%; in the assay with DU-145 prostate, 88.7%; in the assay on K-562 leukemia it was 23.8%. The growth with MALME-3M melanoma was 64.8%; with MDA-MB-231 breast, 65.3%; with RXF 393 renal it was 71.6%; in the assay on SF-268 CNS, 79.1%; with SF-295 CNS, 41.6%; with SF-539 CNS, 72.9%. Moreover, the growth in the assay on UACC-257 melanoma is 72.4%.

For `CCCCn1c(=O)c(-c2cc(-c3ccc(Cl)cc3)nc(-c3ccc(Cl)cc3)c2)cc2ccc(Cl)cc21`, the growth is 97.8% in the assay on NCI-H23 lung; 98.5% in the assay on NCI-H226 lung; 98.4% in the assay with NCI-H322M lung; 97.5% with HOP-62 NSCLC; 106% in the assay on NCI-H460 lung; 88.3% with HOP-92 NSCLC. The growth in the assay on NCI-H522 lung is 98.4%; in the assay on A549/ATCC NSCLC it was 105%; in the assay with 786-0 renal, 103%; with COLO 205 colon it was 105%; in the assay with DU-145 prostate, 108%; in the assay with K-562 leukemia, 97.8%. In addition, the growth is 98.5% in the assay with MALME-3M melanoma; 96.5% with MDA-MB-231 breast; 103% with RXF 393 renal; 94.2% in the assay on SF-268 CNS; 100% with SF-295 CNS; 96.1% in the assay on SF-539 CNS. Besides, the growth in the assay with UACC-257 melanoma was 101%.

`COc1cc(/C=C/c2c(C(C)=O)c(C)nc3ccccc23)cc(OC)c1OC`: the growth with NCI-H23 lung is 52.8%; in the assay on NCI-H226 lung it was 52.4%; in the assay on NCI-H322M lung, 51.3%; with HOP-62 NSCLC, 42.4%; in the assay with NCI-H460 lung, 15%; in the assay with HOP-92 NSCLC, 47.8%. Moreover, the growth in the assay on NCI-H522 lung was 24.6%; in the assay with A549/ATCC NSCLC, 53.4%; in the assay on 786-0 renal, 42.4%; in the assay with COLO 205 colon, 19%; in the assay with DU-145 prostate, 42.1%; with K-562 leukemia, 13.8%. Also, the growth in the assay with MALME-3M melanoma is 52.5%; in the assay with MDA-MB-231 breast, 43.1%; in the assay on RXF 393 renal it was 10.8%; in the assay with SF-268 CNS, 49.3%; with SF-295 CNS, 20.1%; in the assay on SF-539 CNS, 7.46% (active). The growth with UACC-257 melanoma was 59.6%.

For `CCN(CC)CCNC(=O)c1cn2ncnc(Oc3ccc(NC(=O)Nc4ccc(Cl)c(C(F)(F)F)c4)cc3)c2c1C`, the growth was -83.6% (active) in the assay with NCI-H23 lung; 6% (active) in the assay on NCI-H226 lung; 4.06% (active) in the assay on NCI-H322M lung; -78.5% (active) in the assay with HOP-62 NSCLC; -74.4% (active) in the assay on NCI-H460 lung; -39.1% (active) in the assay with HOP-92 NSCLC. Besides, the growth in the assay on NCI-H522 lung is -63% (active); with A549/ATCC NSCLC, -85.2% (active); in the assay with 786-0 renal, -89.9% (active); with COLO 205 colon it was -73.4% (active); in the assay on DU-145 prostate, -53.3% (active); with K-562 leukemia, -79.1% (active). Also, the growth in the assay on MALME-3M melanoma was -81.1% (active); with MDA-MB-231 breast it was -94.6% (active); with RXF 393 renal, -36.3% (active); in the assay with SF-268 CNS, -64.6% (active); in the assay with SF-295 CNS, -87.4% (active); in the assay on SF-539 CNS, -93.1% (active). For the same compound, the growth with UACC-257 melanoma is -83.2% (active).

For `CCOC(=O)CCN(C(=O)Nc1ccccc1)C1CCCCC1`, the growth in the assay with NCI-H23 lung is 102%; with NCI-H226 lung it was 115%; in the assay with NCI-H322M lung, 110%; with HOP-62 NSCLC, 86.8%; in the assay on NCI-H460 lung, 102%; in the assay with HOP-92 NSCLC, 111%. Moreover, the growth is 99.2% in the assay on NCI-H522 lung; 132% in the assay with A549/ATCC NSCLC; 91.5% in the assay on 786-0 renal; 139% in the assay with COLO 205 colon; 100% in the assay on DU-145 prostate; 132% in the assay on K-562 leukemia. Besides, the growth with MALME-3M melanoma was 113%; in the assay on MDA-MB-231 breast, 110%; in the assay with RXF 393 renal, 177%; in the assay with SF-268 CNS, 104%; in the assay on SF-295 CNS, 108%; in the assay with SF-539 CNS it was 98.9%. For the same compound, the growth with UACC-257 melanoma was 119%; in the assay on M14 melanoma, 108%.

Consider `Brc1c[n+](Cc2ccc3ccccc3c2)cn1Cc1ccc2ccccc2c1`, for which the growth in the assay with NCI-H23 lung was 9.7% (active); in the assay with NCI-H226 lung, 34.4%; with NCI-H322M lung, 73.8%; in the assay on HOP-62 NSCLC it was 48%; in the assay with NCI-H460 lung it was 20.1%; in the assay on HOP-92 NSCLC, -24% (active). The growth in the assay on NCI-H522 lung is 13.3%; with A549/ATCC NSCLC, 70%; with 786-0 renal it was 44.3%; in the assay with COLO 205 colon, -49.6% (active); in the assay on DU-145 prostate it was 38.5%; with K-562 leukemia it was 10.5%. The growth in the assay with MALME-3M melanoma was -4.88% (active); in the assay with MDA-MB-231 breast, 8.23% (active); with RXF 393 renal, 21.6%; with SF-268 CNS it was 14.5%; with SF-295 CNS it was 49.6%; in the assay with SF-539 CNS, 40.1%. Also, the growth is -35.4% (active) with UACC-257 melanoma and 1.8% (active) in the assay on M14 melanoma.

For the compound `c1ccc(Nc2cc(-c3cccnc3)[nH]n2)cc1`, the growth in the assay on NCI-H23 lung is 105%; in the assay on NCI-H226 lung it was 94.1%; in the assay on NCI-H322M lung, 95.5%; with HOP-62 NSCLC, 84%; with NCI-H460 lung, 111%; in the assay with HOP-92 NSCLC it was 94.4%. The growth with NCI-H522 lung is 89.5%; in the assay with A549/ATCC NSCLC it was 93.3%; in the assay on 786-0 renal, 98.1%; with COLO 205 colon, 106%; in the assay with DU-145 prostate it was 100%; in the assay with K-562 leukemia, 101%. The growth is 118% with MALME-3M melanoma; 107% in the assay on MDA-MB-231 breast; 107% in the assay on RXF 393 renal; 85.8% in the assay on SF-268 CNS; 97.6% in the assay with SF-295 CNS; 70.2% in the assay on SF-539 CNS. Moreover, the growth with UACC-257 melanoma is 100%; in the assay on M14 melanoma it was 117%.

Turning to `O=c1cc(SCc2ccccc2)nc[nH]1`, the growth in the assay on NCI-H23 lung is 108%; in the assay on NCI-H226 lung, 104%; with NCI-H322M lung it was 105%; in the assay on HOP-62 NSCLC, 91.1%; in the assay on NCI-H460 lung, 112%; in the assay on HOP-92 NSCLC, 100%. Also, the growth in the assay on NCI-H522 lung is 116%; in the assay with A549/ATCC NSCLC, 103%; in the assay on 786-0 renal it was 95%; in the assay with COLO 205 colon it was 133%; in the assay on DU-145 prostate it was 121%; in the assay on K-562 leukemia it was 113%. The growth in the assay on MALME-3M melanoma is 111%; with MDA-MB-231 breast it was 113%; in the assay with RXF 393 renal it was 124%; with SF-268 CNS, 106%; in the assay with SF-295 CNS it was 100%; in the assay on SF-539 CNS, 108%. The values for the growth in the assay on UACC-257 melanoma and with M14 melanoma were 108% and 106%, respectively.
